According to PubChem BioAssay:
Where “and” joins values, the source holds several entries; their conditions need not be identical. Equal entries are not always repeated. Calls of active or inactive are those of the source.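 How the source made its calls, unless noted: active means viability loss from added drug above about 55%, and viability with drug at most 40%, in both replicates (limit read from the data, passing the limit was not always enough); inconclusive means both conditions met in only one replicate; inactive means neither replicate meets both conditions.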

Assay: growth inhibitors of H69AR lung tumor, primary screen, human, duplicate replicates (AID 580;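 active means viability at or under a set limit in both replicates, limit being median viability minus 3 SD, cut at about 48% in these data, passing the limit was not always enough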;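 further: 100% = mean luminescence of untreated wells and 0% = no signal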)
Details: H69AR lung tumor cells viability, ATP luminescence, 72 h; at 10 µM; stronger effect = lower value

SMILES	viability
Cn1c(=O)[nH]c(=O)c2c1nc(N1CCNCC1)n2CCOc1ccccc1	82% (inactive)
CCOC(=O)c1cc2n(n1)C(C(F)(F)C(F)(F)F)CC(C)N2 (stereo not given)	97.3% (inactive)
Cc1ccccc1-n1c(=O)c2ccccc2n2nnnc12	93% (inactive)
Cc1cccc(N2C(=O)CC(N3CCN(C(=O)c4ccccc4)CC3)C2=O)c1 (stereo not given)	96.3% (inactive)
CC(C)Cn1c(=O)c(C2=NS(=O)(=O)c3ccccc3N2)c(O)c2ccccc21	98.1% (inactive)
c1ccc(CNc2ncnc3ccccc23)cc1	83.8% (inactive)
O=S1(=O)N=C(Nc2nc3c(s2)CCCC3)c2ccccc21	78.9% (inactive)
CCCn1c2ccccc2c2nnc(SCC(=O)Nc3ncccn3)nc21	87.6% (inactive)
COc1cc(OC)cc(C(=O)N2c3ccc(F)cc3CCC2C)c1 (stereo not given)	97.5% (inactive)
CCOC(=O)C(CCc1nnc(N)s1)C(=O)OCC	108% (inactive)
CCOC(=O)N1CCN(c2c(NCCCOC(C)C)c(=O)c2=O)CC1	97.5% (inactive)
CN(C)S(=O)(=O)Nc1ccc(Br)cc1F	102% (inactive)
CC(=O)Nc1c(C(=O)C2CC2)oc2ccccc12	90.2% (inactive)
O=C(COC(=O)c1cc(-c2ccco2)nc2ccccc12)NCc1ccc2c(c1)OCO2	96.8% (inactive)
CCC(=O)c1ccc(OCCN2CCOCC2)cc1	109% (inactive)
Cc1cc(=O)oc2cc(OCC(=O)OCc3nnc(-c4ccccc4)o3)ccc12	94.9% (inactive)
Nn1c(SCC(=O)NC2CCCCC2)nnc1C1CC1	103% (inactive)
CCN(C(=O)Cc1c(C(=O)O)[nH]c2ccccc12)c1cc(OC)ccc1OC	92.7% (inactive)
O=C(NCc1ccco1)c1cnc2n(c1=O)CCS2	89.5% (inactive)
O=C1CN(C(=O)COC(=O)c2ccccc2NC(=O)c2ccco2)c2ccccc2N1	83.6% (inactive)

SMILES	viability
CC(=O)Nc1ccc(S(=O)(=O)n2nc(C)cc2C)cc1	105% (inactive)
CCOC(=O)CSc1nnc(Cn2nnc(-c3ccccc3)n2)n1CC	90.7% (inactive)
O=C(Nc1ccccc1C(=O)N1CCCCCC1)c1cccc(S(=O)(=O)N2CCOCC2)c1	95.5% (inactive)
Cc1ccc(-c2cc(C(=O)NCc3ccc4c(c3)OCO4)no2)cc1	90.8% (inactive)
CCOC(=O)c1cc(C)sc1N1C(=O)C2C3C=CC(C3)C2C1=O (stereo not given)	98.7% (inactive)
Cc1ccc(-c2nc(CS(=O)CC(=O)NCCN(CC(C)C)CC(C)C)c(C)o2)cc1 (stereo not given)	103% (inactive)
CCN(CC)S(=O)(=O)N1CCC(C(=O)NC2CCCc3ccccc32)CC1 (stereo not given)	90.5% (inactive)
COc1ccc(OC)c(Nc2cc(-c3ccccc3)nc(N)n2)c1	30.7% (active)
O=c1ccc(S(=O)(=O)N2CCC(Cc3ccccc3)CC2)c[nH]1	95.3% (inactive)
CN(C)S(=O)(=O)c1ccc(Oc2ccc(S(=O)(=O)N(C)C)cc2)cc1	93.8% (inactive)
COc1ccc2c(c1OC)C(=O)OC2C1c2c(cc3c(c2OC)OCO3)CCN1C (stereo not given)	73.8% (inactive)
c1ccc(-c2cn3c4c(sc3n2)CCCC4)cc1	39.9% (active)
Oc1ccc2[nH]cnc2c1CN1CCCCC1	99.7% (inactive)
CCCCOc1cc(=O)[nH]c(=O)[nH]1	102% (inactive)
COc1cc(-c2nn3c(-c4cccnc4)nnc3s2)cc(OC)c1OC	92.6% (inactive)
CCS(=O)(=O)Nc1ccc(C(=O)CC2(O)C(=O)Nc3ccccc32)cc1 (stereo not given)	89.5% (inactive)
Cn1c(=O)c2[nH]c(NCC3CCCO3)nc2n(-c2ccccc2)c1=O (stereo not given)	102% (inactive)
Cc1cccc(OCCCC(=O)O)c1	89.4% (inactive)
Cc1cccc2cc(CN(CC3CCCO3)C(=O)c3cnccn3)c(=O)[nH]c12 (stereo not given)	85.1% (inactive)
COCCCNC(=O)C(Cc1ccccc1)NS(=O)(=O)c1ccc2c(c1)c(=O)n(C)c(=O)n2C (stereo not given)	89.2% (inactive)

Assay: reversal of MRP1-mediated doxorubicin resistance, pilot screen, H69AR cells, doxorubicin co-treatment (AID 601)
Details: H69AR cells + 2 uM doxorubicin, CellTiter-Glo, 72 h; at 10 µM; stronger effect = higher value

SMILES	differential viability (reversal)
Cn1c(=O)[nH]c(=O)c2c1nc(N1CCNCC1)n2CCOc1ccccc1	-8.6% (inactive)
CCOC(=O)c1cc2n(n1)C(C(F)(F)C(F)(F)F)CC(C)N2 (stereo not given)	4.36% (inactive)
Cc1ccccc1-n1c(=O)c2ccccc2n2nnnc12	-1.09% (inactive)
Cc1cccc(N2C(=O)CC(N3CCN(C(=O)c4ccccc4)CC3)C2=O)c1 (stereo not given)	12.7% (inactive)
CC(C)Cn1c(=O)c(C2=NS(=O)(=O)c3ccccc3N2)c(O)c2ccccc21	-0.935% (inactive)
c1ccc(CNc2ncnc3ccccc23)cc1	-13.6% (inactive)
O=S1(=O)N=C(Nc2nc3c(s2)CCCC3)c2ccccc21	-3.82% (inactive)
CCCn1c2ccccc2c2nnc(SCC(=O)Nc3ncccn3)nc21	10.3% (inactive)
COc1cc(OC)cc(C(=O)N2c3ccc(F)cc3CCC2C)c1 (stereo not given)	6.82% (inactive)
CCOC(=O)C(CCc1nnc(N)s1)C(=O)OCC	12.8% (inactive)
CCOC(=O)N1CCN(c2c(NCCCOC(C)C)c(=O)c2=O)CC1	7.67% (inactive)
CN(C)S(=O)(=O)Nc1ccc(Br)cc1F	13.6% (inactive)
CC(=O)Nc1c(C(=O)C2CC2)oc2ccccc12	7.75% (inactive)
O=C(COC(=O)c1cc(-c2ccco2)nc2ccccc12)NCc1ccc2c(c1)OCO2	11.3% (inactive)
CCC(=O)c1ccc(OCCN2CCOCC2)cc1	17% (inactive)
Cc1cc(=O)oc2cc(OCC(=O)OCc3nnc(-c4ccccc4)o3)ccc12	3.04% (inactive)
Nn1c(SCC(=O)NC2CCCCC2)nnc1C1CC1	0.415% (inactive)
CCN(C(=O)Cc1c(C(=O)O)[nH]c2ccccc12)c1cc(OC)ccc1OC	-2.61% (inactive)
O=C(NCc1ccco1)c1cnc2n(c1=O)CCS2	0.265% (inactive)
O=C1CN(C(=O)COC(=O)c2ccccc2NC(=O)c2ccco2)c2ccccc2N1	-14.1% (inactive)

SMILES	differential viability (reversal)
CC(=O)Nc1ccc(S(=O)(=O)n2nc(C)cc2C)cc1	5.88% (inactive)
CCOC(=O)CSc1nnc(Cn2nnc(-c3ccccc3)n2)n1CC	-2.04% (inactive)
O=C(Nc1ccccc1C(=O)N1CCCCCC1)c1cccc(S(=O)(=O)N2CCOCC2)c1	-7.13% (inactive)
Cc1ccc(-c2cc(C(=O)NCc3ccc4c(c3)OCO4)no2)cc1	5.94% (inactive)
CCOC(=O)c1cc(C)sc1N1C(=O)C2C3C=CC(C3)C2C1=O (stereo not given)	5.84% (inactive)
Cc1ccc(-c2nc(CS(=O)CC(=O)NCCN(CC(C)C)CC(C)C)c(C)o2)cc1 (stereo not given)	19.8% (inactive)
CCN(CC)S(=O)(=O)N1CCC(C(=O)NC2CCCc3ccccc32)CC1 (stereo not given)	4.3% (inactive)
COc1ccc(OC)c(Nc2cc(-c3ccccc3)nc(N)n2)c1	-36.4% (inactive)
O=c1ccc(S(=O)(=O)N2CCC(Cc3ccccc3)CC2)c[nH]1	8.51% (inactive)
CN(C)S(=O)(=O)c1ccc(Oc2ccc(S(=O)(=O)N(C)C)cc2)cc1	-0.755% (inactive)
COc1ccc2c(c1OC)C(=O)OC2C1c2c(cc3c(c2OC)OCO3)CCN1C (stereo not given)	-40% (inactive) and -23.1% (inactive)
c1ccc(-c2cn3c4c(sc3n2)CCCC4)cc1	-25.4% (inactive)
Oc1ccc2[nH]cnc2c1CN1CCCCC1	7.21% (inactive)
CCCCOc1cc(=O)[nH]c(=O)[nH]1	8.32% (inactive)
COc1cc(-c2nn3c(-c4cccnc4)nnc3s2)cc(OC)c1OC	6.8% (inactive)
CCS(=O)(=O)Nc1ccc(C(=O)CC2(O)C(=O)Nc3ccccc32)cc1 (stereo not given)	-7.81% (inactive)
Cn1c(=O)c2[nH]c(NCC3CCCO3)nc2n(-c2ccccc2)c1=O (stereo not given)	10.4% (inactive)
Cc1cccc(OCCCC(=O)O)c1	-4.09% (inactive)
Cc1cccc2cc(CN(CC3CCCO3)C(=O)c3cnccn3)c(=O)[nH]c12 (stereo not given)	-2.77% (inactive)
COCCCNC(=O)C(Cc1ccccc1)NS(=O)(=O)c1ccc2c(c1)c(=O)n(C)c(=O)n2C (stereo not given)	3.26% (inactive)
